Results: publication PMC7862700, “An all-to-all approach to the identification of sequence-specific readers for epigenetic DNA modifications on cytosine”

Assays:
Assay in all cases: DAPPL (digital affinity profiling via proximity ligation, sequencing); 10 mM Tris-HCl pH 7.5, 50 mM NaCl, 1 mM DTT, 4% glycerol, room temperature, 30 min; GST-TFs on glutathione beads, 16-mer random dsDNA library, 0.1% formaldehyde crosslink after washing; high values mean tight binding
FLI1 = target: T1, FLI1 (Homo sapiens, UniProt Q01543 1-452); details: protein: recombinant; tags: N-terminal GST; dsDNA, one strand shown
T1 sequence: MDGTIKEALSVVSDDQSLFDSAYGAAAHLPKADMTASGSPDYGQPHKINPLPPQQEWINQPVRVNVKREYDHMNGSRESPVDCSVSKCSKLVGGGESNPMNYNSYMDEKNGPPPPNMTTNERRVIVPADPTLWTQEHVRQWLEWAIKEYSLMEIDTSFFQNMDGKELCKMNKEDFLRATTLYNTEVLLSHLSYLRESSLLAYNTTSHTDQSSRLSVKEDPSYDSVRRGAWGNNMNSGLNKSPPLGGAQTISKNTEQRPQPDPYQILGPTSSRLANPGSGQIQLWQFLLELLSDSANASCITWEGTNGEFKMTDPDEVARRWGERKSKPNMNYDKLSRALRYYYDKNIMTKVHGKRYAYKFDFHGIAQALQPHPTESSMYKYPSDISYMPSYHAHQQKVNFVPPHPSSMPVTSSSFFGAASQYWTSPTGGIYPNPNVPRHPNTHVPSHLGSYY
How it was run: (§1)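 GST fusions of human transcription factors were expressed in yeast and captured with glutathione beads. Once given DNA barcodes and pooled alongside a tag-only sample, they were incubated for 30 min at room temperature with 200 nmole of a random double-stranded 16-mer DNA library in Tris/NaCl/DTT/glycerol buffer, then washed, crosslinked (0.1% formaldehyde), proximity-ligated, PCR-amplified and sequenced on an Illumina NextSeq500. The binding signal of each hexamer is its read frequency for a factor divided by its frequency for the tag-only sample.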

ELK1 = target: T2, ELK1 (Homo sapiens, UniProt P19419 1-428); details: protein: recombinant; tags: N-terminal GST; dsDNA, one strand shown
T2 sequence: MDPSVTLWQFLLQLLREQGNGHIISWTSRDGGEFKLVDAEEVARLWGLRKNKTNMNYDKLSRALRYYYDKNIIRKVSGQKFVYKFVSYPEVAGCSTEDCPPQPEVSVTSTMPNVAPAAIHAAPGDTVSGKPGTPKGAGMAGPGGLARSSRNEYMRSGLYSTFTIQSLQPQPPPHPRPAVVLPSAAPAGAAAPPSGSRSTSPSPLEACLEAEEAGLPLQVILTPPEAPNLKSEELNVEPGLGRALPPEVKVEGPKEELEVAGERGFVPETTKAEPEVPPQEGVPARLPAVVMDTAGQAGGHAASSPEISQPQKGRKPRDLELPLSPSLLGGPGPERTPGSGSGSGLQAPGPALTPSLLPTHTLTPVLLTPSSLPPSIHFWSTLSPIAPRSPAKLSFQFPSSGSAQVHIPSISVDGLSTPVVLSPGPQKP
How it was run: as §1

GABPA = target: T3, GABPA (Homo sapiens, UniProt Q06546 1-454); details: protein: recombinant; tags: N-terminal GST; dsDNA, one strand shown
T3 sequence: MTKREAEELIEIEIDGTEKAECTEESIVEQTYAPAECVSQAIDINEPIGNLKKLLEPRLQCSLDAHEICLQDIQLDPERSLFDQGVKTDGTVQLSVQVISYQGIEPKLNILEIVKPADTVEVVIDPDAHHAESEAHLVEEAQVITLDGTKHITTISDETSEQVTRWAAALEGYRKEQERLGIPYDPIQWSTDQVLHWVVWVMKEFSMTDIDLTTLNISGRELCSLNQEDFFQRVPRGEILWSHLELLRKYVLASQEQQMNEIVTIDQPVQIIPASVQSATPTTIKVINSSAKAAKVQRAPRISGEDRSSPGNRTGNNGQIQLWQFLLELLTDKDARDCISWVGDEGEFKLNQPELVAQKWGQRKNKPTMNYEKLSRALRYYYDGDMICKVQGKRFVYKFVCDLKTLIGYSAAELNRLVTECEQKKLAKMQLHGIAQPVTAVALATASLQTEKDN
How it was run: as §1

ERG = target: T4, ERG (Homo sapiens, UniProt P11308 1-479); details: protein: recombinant; tags: N-terminal GST; dsDNA, one strand shown
T4 sequence: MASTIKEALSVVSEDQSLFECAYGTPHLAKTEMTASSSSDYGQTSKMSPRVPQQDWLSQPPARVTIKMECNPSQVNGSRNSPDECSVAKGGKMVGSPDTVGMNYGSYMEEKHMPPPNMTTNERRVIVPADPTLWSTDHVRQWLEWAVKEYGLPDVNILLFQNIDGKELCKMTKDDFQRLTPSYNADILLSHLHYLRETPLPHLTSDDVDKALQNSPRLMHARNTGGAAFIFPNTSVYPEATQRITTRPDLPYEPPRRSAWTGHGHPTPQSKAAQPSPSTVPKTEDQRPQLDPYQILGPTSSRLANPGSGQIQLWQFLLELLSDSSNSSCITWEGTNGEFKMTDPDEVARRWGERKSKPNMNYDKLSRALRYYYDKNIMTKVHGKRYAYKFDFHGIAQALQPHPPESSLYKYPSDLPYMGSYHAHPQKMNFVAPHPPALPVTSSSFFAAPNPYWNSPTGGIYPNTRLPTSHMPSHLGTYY
How it was run: as §1

ELF1 = ELF1 (Homo sapiens, UniProt P32519 1-619); details: protein: recombinant; tags: N-terminal GST; dsDNA, one strand shown
Sequence of ELF1 (P32519 whole entry): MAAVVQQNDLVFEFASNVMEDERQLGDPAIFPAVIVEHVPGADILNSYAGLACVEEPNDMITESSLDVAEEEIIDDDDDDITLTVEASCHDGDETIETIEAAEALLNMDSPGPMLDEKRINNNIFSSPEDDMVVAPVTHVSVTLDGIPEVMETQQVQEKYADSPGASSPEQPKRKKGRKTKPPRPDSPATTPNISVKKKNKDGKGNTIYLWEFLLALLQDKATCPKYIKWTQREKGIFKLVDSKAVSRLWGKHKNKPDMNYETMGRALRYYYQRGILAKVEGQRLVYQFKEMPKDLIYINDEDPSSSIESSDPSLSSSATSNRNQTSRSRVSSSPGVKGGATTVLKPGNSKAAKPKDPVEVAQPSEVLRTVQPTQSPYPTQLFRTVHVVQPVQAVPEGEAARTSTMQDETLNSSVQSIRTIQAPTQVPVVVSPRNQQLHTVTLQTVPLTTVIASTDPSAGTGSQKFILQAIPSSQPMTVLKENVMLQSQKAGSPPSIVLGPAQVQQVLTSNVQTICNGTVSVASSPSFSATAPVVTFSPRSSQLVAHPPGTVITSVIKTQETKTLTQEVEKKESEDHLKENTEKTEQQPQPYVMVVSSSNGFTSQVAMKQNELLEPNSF
How it was run: as §1

EHF = target: T5, EHF (Homo sapiens, UniProt Q9NZC4 1-300); details: protein: recombinant; tags: N-terminal GST; dsDNA, one strand shown
T5 sequence: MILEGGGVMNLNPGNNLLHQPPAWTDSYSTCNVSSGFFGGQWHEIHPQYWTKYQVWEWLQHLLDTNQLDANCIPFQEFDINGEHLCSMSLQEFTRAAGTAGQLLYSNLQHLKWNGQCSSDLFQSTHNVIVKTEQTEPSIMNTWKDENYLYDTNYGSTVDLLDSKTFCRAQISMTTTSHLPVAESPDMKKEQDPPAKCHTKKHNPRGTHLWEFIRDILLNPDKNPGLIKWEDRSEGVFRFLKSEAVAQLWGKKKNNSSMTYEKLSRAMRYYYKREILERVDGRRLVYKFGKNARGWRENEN
How it was run: as §1

SPI1 = SPI1 (Homo sapiens, UniProt P17947 1-270); details: protein: recombinant; tags: N-terminal GST; dsDNA, one strand shown
How it was run: as §1

SPIB = SPIB (Homo sapiens, UniProt Q01892 1-262); details: protein: recombinant; tags: N-terminal GST; dsDNA, one strand shown
Sequence of SPIB (Q01892 whole entry): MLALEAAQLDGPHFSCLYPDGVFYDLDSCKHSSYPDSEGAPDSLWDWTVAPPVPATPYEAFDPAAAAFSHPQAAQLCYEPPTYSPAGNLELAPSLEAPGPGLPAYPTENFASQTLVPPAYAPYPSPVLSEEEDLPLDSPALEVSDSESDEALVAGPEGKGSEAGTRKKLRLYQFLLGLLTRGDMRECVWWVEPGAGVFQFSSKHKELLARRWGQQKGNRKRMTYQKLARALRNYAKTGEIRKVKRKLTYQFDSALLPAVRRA
How it was run: as §1

ELK3 = target: T6, ELK3 (Homo sapiens, UniProt P41970 1-407); details: protein: recombinant; tags: N-terminal GST; dsDNA, one strand shown
T6 sequence: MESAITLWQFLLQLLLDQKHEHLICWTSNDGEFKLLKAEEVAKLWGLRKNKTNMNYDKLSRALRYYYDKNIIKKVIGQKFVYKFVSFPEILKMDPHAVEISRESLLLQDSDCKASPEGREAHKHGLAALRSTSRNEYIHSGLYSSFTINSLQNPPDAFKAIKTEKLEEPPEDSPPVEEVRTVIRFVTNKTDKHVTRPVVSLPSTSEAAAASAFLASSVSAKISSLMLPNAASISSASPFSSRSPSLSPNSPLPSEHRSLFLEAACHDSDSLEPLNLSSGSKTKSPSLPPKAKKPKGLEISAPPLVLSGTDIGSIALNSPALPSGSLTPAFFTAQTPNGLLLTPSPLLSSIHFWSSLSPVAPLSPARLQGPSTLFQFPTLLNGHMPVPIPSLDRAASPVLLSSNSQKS
How it was run: as §1

FEV = target: T7, FEV (Homo sapiens, UniProt Q99581 1-238); details: protein: recombinant; tags: N-terminal GST; dsDNA, one strand shown
T7 sequence: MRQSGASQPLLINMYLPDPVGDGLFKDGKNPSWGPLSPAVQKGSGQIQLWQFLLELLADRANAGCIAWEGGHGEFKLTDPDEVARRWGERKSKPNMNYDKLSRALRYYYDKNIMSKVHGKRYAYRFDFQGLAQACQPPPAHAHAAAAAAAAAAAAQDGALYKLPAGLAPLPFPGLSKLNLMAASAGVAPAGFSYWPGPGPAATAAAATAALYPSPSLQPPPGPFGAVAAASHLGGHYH
How it was run: as §1

ETV5 = ETV5 (Homo sapiens, UniProt P41161 1-510); details: protein: recombinant; tags: N-terminal GST; dsDNA, one strand shown
Sequence of ETV5 (P41161 whole entry): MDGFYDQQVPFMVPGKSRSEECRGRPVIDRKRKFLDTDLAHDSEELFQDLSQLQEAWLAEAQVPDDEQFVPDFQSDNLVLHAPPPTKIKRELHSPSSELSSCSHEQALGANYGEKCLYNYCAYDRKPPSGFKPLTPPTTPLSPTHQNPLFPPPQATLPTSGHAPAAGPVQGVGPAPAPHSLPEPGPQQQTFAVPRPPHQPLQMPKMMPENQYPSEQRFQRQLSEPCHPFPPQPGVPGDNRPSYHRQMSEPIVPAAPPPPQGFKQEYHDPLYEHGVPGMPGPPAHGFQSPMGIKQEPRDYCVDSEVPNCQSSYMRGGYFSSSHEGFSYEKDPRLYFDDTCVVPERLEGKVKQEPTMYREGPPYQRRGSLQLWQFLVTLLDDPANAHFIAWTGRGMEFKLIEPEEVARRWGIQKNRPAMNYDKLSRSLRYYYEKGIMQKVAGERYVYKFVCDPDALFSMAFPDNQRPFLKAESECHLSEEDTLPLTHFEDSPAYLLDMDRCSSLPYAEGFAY
How it was run: as §1

HSF1 = HSF1 (Homo sapiens, UniProt Q00613 1-529); details: protein: recombinant; tags: N-terminal GST; chain copies: 3; dsDNA, one strand shown
Sequence of HSF1 (Q00613 whole entry): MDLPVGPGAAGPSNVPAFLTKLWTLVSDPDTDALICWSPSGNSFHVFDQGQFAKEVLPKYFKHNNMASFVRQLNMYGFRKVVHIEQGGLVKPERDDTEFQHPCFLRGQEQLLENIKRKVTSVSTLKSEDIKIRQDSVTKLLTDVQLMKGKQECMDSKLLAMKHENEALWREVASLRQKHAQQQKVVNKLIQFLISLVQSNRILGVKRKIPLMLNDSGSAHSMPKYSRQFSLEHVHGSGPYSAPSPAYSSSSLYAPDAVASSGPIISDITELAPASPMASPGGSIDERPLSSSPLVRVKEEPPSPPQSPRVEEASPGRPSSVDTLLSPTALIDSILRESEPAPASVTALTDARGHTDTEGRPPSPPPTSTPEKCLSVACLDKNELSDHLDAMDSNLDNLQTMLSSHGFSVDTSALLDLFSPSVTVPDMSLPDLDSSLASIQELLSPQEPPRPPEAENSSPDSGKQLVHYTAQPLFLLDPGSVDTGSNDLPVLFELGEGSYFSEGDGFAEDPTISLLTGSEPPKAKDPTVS
How it was run: as §1

SPIC = target: T8, SPIC (Homo sapiens, UniProt Q8N5J4 1-248); details: protein: recombinant; tags: N-terminal GST; dsDNA, one strand shown
T8 sequence: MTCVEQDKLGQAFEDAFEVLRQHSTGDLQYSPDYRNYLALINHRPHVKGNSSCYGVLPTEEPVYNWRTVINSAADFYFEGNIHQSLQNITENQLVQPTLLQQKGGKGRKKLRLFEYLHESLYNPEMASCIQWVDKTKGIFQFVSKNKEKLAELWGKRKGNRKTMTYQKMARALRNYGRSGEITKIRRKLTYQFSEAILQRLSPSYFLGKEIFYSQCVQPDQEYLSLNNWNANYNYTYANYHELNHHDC
How it was run: as §1

ELF4 = ELF4 (Homo sapiens, UniProt Q99607 1-663); details: protein: recombinant; tags: N-terminal GST; dsDNA, one strand shown
Sequence of ELF4 (Q99607 whole entry): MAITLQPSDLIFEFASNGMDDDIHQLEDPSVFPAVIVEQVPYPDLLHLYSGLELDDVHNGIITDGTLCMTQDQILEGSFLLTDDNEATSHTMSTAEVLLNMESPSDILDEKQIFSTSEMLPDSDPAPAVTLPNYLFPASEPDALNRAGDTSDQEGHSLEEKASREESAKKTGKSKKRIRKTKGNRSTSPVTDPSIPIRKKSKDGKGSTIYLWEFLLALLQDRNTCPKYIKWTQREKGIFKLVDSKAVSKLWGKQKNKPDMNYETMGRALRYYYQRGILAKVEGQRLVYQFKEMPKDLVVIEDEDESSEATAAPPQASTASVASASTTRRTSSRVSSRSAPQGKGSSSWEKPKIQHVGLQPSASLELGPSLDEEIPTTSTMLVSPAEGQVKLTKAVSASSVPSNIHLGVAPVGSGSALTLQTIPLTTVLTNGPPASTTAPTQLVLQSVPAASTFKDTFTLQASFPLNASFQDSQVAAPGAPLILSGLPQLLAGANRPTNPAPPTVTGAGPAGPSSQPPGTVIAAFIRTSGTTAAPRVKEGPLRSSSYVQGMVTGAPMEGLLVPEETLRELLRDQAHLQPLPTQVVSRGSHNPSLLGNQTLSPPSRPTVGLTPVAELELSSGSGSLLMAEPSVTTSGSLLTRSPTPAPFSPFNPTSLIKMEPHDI
How it was run: as §1

ELK4 = target: T9, ELK4 (Homo sapiens, UniProt P28324-2 1-405); details: protein: recombinant; tags: N-terminal GST; dsDNA, one strand shown
T9 sequence: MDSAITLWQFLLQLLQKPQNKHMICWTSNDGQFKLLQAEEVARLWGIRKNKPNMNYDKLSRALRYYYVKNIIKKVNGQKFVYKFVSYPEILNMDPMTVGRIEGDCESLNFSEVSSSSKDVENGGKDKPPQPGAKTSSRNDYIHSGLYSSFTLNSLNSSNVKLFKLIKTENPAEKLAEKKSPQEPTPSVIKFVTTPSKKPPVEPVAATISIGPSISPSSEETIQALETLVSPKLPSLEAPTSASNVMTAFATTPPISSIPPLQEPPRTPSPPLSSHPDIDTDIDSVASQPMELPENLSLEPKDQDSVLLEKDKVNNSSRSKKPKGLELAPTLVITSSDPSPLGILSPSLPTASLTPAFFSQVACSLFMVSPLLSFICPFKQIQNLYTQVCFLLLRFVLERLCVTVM
How it was run: as §1

ETV2 = target: T10, ETV2 (Homo sapiens, UniProt O00321 1-342); details: protein: recombinant; tags: N-terminal GST; dsDNA, one strand shown
T10 sequence: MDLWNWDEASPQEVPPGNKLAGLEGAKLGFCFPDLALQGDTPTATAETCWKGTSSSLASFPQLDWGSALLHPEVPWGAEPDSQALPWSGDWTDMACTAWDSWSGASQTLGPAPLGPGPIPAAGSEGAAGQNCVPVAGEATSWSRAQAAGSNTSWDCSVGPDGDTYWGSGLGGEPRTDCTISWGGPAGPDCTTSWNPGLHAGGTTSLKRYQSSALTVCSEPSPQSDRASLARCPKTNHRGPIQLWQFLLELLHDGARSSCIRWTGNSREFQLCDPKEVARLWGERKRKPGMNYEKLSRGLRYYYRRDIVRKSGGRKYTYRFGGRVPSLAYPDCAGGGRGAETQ
How it was run: as §1

ELF3 = target: T11, ELF3 (Homo sapiens, UniProt P78545 1-371); details: protein: recombinant; tags: N-terminal GST; dsDNA, one strand shown
T11 sequence: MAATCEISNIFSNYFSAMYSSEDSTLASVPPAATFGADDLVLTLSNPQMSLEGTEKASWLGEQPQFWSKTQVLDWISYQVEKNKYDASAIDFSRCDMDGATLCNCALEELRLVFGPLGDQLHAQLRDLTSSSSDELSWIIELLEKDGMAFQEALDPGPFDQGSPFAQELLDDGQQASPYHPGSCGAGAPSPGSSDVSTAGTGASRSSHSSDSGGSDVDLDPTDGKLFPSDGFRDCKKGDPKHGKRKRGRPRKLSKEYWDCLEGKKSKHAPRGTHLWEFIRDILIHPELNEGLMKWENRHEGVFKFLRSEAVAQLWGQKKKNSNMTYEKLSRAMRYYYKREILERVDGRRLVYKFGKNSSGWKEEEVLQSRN
How it was run: as §1

CRX = CRX (Homo sapiens, UniProt O43186 1-299); details: protein: recombinant; tags: N-terminal GST; dsDNA, one strand shown
Sequence of CRX (O43186 whole entry): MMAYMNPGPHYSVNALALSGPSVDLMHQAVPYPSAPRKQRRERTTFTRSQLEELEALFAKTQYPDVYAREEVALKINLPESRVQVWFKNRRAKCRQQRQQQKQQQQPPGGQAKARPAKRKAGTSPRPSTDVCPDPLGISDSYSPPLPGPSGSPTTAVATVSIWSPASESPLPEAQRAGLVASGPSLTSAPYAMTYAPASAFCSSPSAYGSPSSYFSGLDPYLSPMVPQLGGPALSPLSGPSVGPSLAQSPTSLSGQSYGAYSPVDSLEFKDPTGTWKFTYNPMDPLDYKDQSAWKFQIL
How it was run: as §1

ETV1 = ETV1 (Homo sapiens, UniProt P50549 1-477); details: protein: recombinant; tags: N-terminal GST; dsDNA, one strand shown
Sequence of ETV1 (P50549 whole entry): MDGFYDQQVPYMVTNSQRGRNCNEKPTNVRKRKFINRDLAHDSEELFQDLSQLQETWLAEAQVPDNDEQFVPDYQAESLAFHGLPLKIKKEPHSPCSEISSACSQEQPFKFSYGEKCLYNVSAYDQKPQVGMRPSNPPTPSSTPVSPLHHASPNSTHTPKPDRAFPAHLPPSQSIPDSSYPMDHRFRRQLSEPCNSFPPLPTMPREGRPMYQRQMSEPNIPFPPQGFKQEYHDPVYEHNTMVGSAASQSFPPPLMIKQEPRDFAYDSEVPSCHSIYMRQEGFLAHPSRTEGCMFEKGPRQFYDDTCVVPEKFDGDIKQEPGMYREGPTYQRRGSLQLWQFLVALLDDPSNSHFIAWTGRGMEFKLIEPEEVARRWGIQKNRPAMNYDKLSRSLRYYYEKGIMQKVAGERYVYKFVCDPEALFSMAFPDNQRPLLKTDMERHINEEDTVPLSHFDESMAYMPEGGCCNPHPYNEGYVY
How it was run: as §1

What does the source list for TACGTT?
binding signal (FLI1): 1.29 fold enrichment (6-mer frequency, TF over GST control); binding signal (ELK1): 1.26 fold enrichment (6-mer frequency, TF over GST control); binding signal (GABPA): 1.4 fold enrichment (6-mer frequency, TF over GST control); binding signal (ERG): 1.31 fold enrichment (6-mer frequency, TF over GST control); binding signal (ELF1): 1.29 fold enrichment (6-mer frequency, TF over GST control); binding signal (EHF): 1.24 fold enrichment (6-mer frequency, TF over GST control); binding signal (SPI1): 1.25 fold enrichment (6-mer frequency, TF over GST control); binding signal (SPIB): 1.33 fold enrichment (6-mer frequency, TF over GST control); binding signal (ELK3): 1.35 fold enrichment (6-mer frequency, TF over GST control); binding signal (FEV): 1.35 fold enrichment (6-mer frequency, TF over GST control); binding signal (ETV5): 1.33 fold enrichment (6-mer frequency, TF over GST control); binding signal (HSF1): 1.24 fold enrichment (6-mer frequency, TF over GST control); binding signal (SPIC): 1.47 fold enrichment (6-mer frequency, TF over GST control); binding signal (ELF4): 1.23 fold enrichment (6-mer frequency, TF over GST control); binding signal (ELK4): 1.29 fold enrichment (6-mer frequency, TF over GST control); binding signal (ETV2): 1.27 fold enrichment (6-mer frequency, TF over GST control); binding signal (ELF3): 1.12 fold enrichment (6-mer frequency, TF over GST control); binding signal (CRX): 1.34 fold enrichment (6-mer frequency, TF over GST control); binding signal (ETV1): 1.29 fold enrichment (6-mer frequency, TF over GST control)
